Assay outcomes: PubChem BioAssay, National Center for Advancing Translational Sciences (NCATS)
BAZ2B block – BAZ2B (human) inhibition. 4.4% of 360,000 active. AID 504333. AlphaScreen BAZ2B-H3K14Ac peptide displacement. Potency, µM (titrated, usually from 114 µM), hits mostly inhibitors; further: nearly all actives have a fitted effect of over 60% in size
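AlphaScreen displacement: compounds (up to 110uM) incubated 30 min at room temperature with a preformed 50 nM BAZ2B/50 nM biotinylated H3K14Ac peptide complex in PBS pH 7.4 with Tween-20. Donor and acceptor beads at 10 ug/mL final added, 20 min light-protected before reading.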
GLS inhibitor – glutaminase GLS (human) inhibition; AID 624170; Potency, µM (doses to about 45.5 µM), usual class: inhibitors; 0.21% of 410,000 active; GLS enzymatic activity, qHTS titration; O94925
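Two-point fluorescence kinetic (t0, 30 min RT) for hKGA; glutamate detected via glutamate oxidase–HRP–Amplex Red. Substrate: 1 mM L-glutamine solution; buffer 45 mM KH2PO4, pH 8.2.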
JMJD2A Tudor – inhibitors of human JMJD2A Tudor domain; AlphaScreen JMJD2A-Tudor / H3K4me3 peptide binding; Potency, µM (series often up to 114 µM), most hits filed as inhibitors; 4.4% of 390,000 active; AID 504339; further: nearly all actives have a fitted effect of over 50% in size
HP1b binding inh – HP1-beta chromodomain-methylated histone interaction inhibition. AID 540317. 0.56% of 390,000 active. Potency, µM (highest dose often 114 µM), actives largely listed as inhibitors. AlphaScreen HP1-beta / biotin-H3K9me3 peptide binding. P83916; further: nearly all actives have a fitted effect of over 70% in size
Target sequence (P83916 whole entry, looked up): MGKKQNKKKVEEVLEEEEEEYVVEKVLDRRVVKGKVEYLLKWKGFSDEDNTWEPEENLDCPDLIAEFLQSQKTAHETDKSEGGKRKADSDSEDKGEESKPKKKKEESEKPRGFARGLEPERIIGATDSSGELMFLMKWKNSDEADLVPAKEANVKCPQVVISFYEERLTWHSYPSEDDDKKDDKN
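AlphaScreen: HP1-beta (50 nM) preformed 30 min with biotin-H3(1-18)K9me3 peptide (50 nM) in PBS pH 7.4, 0.01% Tween-20. Compound added for 30 min at RT, then streptavidin donor/nickel chelate acceptor beads (10 ug/mL) for 30 min.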
G9a block – G9a (human) methyltransferase inhibition; G9a H3K9 monomethylation, AlphaScreen, 2 h; Q96KQ7; Potency, µM (doses to about 102 µM), actives largely listed as inhibitors; 8.8% of 350,000 active; AID 504332; further: nearly all actives have a fitted effect of over 75% in size
Target sequence (Q96KQ7 913-1193 limits assumed): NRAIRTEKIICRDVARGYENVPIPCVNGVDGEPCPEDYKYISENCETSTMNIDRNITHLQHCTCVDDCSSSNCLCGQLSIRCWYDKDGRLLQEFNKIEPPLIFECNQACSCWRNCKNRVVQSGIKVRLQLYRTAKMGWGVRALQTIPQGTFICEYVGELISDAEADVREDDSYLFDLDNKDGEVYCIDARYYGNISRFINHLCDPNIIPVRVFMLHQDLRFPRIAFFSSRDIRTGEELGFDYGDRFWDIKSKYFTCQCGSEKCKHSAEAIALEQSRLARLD
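G9a (20 nM) preincubated 15 min RT with compounds, then 500 nM biotinylated H3K9 peptide and 20 uM SAM added; 2 h RT reaction. Monomethyl-H3K9 product detected by AlphaScreen with anti-H3K9me1 antibody, streptavidin donor and anti-rabbit IgG acceptor beads.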
A number is an active result; n = inactive; u = inconclusive; x = no result given; [ ] = remark or other dose. A selection: hits, their analogues and other compounds. The true share with any hit is near 10%. The call rests on the fitted dose curve; in most records, active means well fitted curve in the direction sought with a large enough effect; inconclusive means small, poorly fitted or top-dose-only effect, or another doubt; inactive means no such curve, though single readings can be large; an effect the other way counts as inactive or inconclusive.

SMILES	BAZ2B block	GLS inhibitor	JMJD2A Tudor	HP1b binding inh	G9a block
Cc1cccc(C(=O)NNS(=O)(=O)c2ccc(F)cc2)c1O	n	u	2µM	n	n
CCOC(=O)c1c(C)[nH]c(C)c1S(=O)(=O)N1CCC(C(=O)NCc2ccc(OC)cc2)CC1	n	n	89µM	n	n
OCCC1CCCCN1CC(O)COCc1ccc(Cl)cc1 (stereo not given)	u	n	22µM	u	u
O=C1Nc2ccccc2N=C(c2ccc3c(c2)OCO3)C1N(C(=O)c1ccc2ccccc2c1)C1CC1 (stereo not given)	x	n	x	x	x
C=CCn1c(=O)c2c(nc3n2CCS3)n(C)c1=O	n	n	n	n	n
O=c1[nH]c(=S)[nH]c2c1C(c1cccc(C(F)(F)F)c1)OC(CCc1ccccc1)C2 (stereo not given)	x	n	x	x	x
CC(C)NC(=O)N(C)C[C@H]1Oc2cc(C#Cc3ccc(F)cc3)ccc2S(=O)(=O)N([C@H](C)CO)C[C@H]1C	x	n	x	x	x
O=C(NC(=S)N1CCN(C(c2ccccc2)c2ccccc2)CC1)c1ccc(S(=O)(=O)N2CCOCC2)cc1	n	n	n	n	n
CCN(CCO)Cc1cn[nH]c1-c1ccc(C)c(C)c1	56µM	n	3.5µM	u	3.5µM
O=S(=O)(Nc1cccc(-c2ccc(N3CCOCC3)nn2)c1)c1cc(Cl)ccc1Cl	n	n	n	n	u
CC1(C)NC(=O)N(CC(O)CN(c2ccccc2)S(=O)(=O)c2ccccc2)C1=O (stereo not given)	n	n	n	n	n
Cc1nnc(N/N=C/c2ccc([N+](=O)[O-])cc2)n1N	u	u	n	n	n
COc1ccccc1N1C(=O)CC(N(O)c2ccccc2)C1=O (stereo not given)	n	1.3µM	n	n	u
Cc1cccc(-n2ccnc2SCC(=O)Nc2cccc3ccccc23)c1	16µM	n	32µM	u	13µM
COc1ccc(S(=O)(=O)N2CCOCC2)cc1NC(=O)CN(C)CC(=O)Nc1cccc(F)c1	x	n	n	n	x
COc1cc(C(=O)Nc2ccncc2)cc(OC)c1OC	n	n	n	n	n
COc1cccc(NCc2ccc([N+](=O)[O-])s2)c1	u	n	u	u	13µM
O=C(COC(=O)C1CC2C=CC1C2)NCc1ccc(F)cc1 (stereo not given)	n	n	n	n	n
COc1ccc(C(NC(C)=O)c2ccc3cccnc3c2O)c(OC)c1 (stereo not given)	28µM	n	79µM	n	n
CC1Cc2ccccc2N1C(=O)COC(=O)C1(c2ccccc2F)CCCC1 (stereo not given)	n	n	n	n	n
O=[N+]([O-])c1cc(S(=O)(=O)Nc2ccccc2)ccc1Nc1ccccc1	x	n	22µM	u	x
CCc1nn(C(C)C(=O)NCCc2ccccc2)c(=O)c2cc3occc3n12 (stereo not given)	n	n	n	n	x
COc1ccc(OCC(=O)OCCNC(=O)c2cccnc2)cc1	u	n	50µM	n	32µM
C=Cc1ccc(CN2CCCN(Cc3ccc(F)cc3)S2(=O)=O)cc1	n	n	n	n	n
CCc1ccccc1-n1c(-c2ccncc2)n[nH]c1=S	n	n	10µM	n	5.62µM
SMILES	BAZ2B block	GLS inhibitor	JMJD2A Tudor	HP1b binding inh	G9a block
Cc1c(N)cc(N)cc1C(=O)O	n	n	n	n	79.4µM
COc1ccc(N=Nc2cc(C)ccc2O)cc1	8.9µM	n	25µM	14µM	u
CC(C(=O)Nc1ncn[nH]1)N1C(=O)c2ccccc2C1=O (stereo not given)	n	n	n	n	u
Clc1cccc(OCCn2ccnc2)c1	n	n	n	n	x
CC(CCc1ccccc1)NC(=O)C(=O)Nc1ccccc1 (stereo not given)	n	n	n	n	n
O=C(NCc1cccs1)C1CCN(S(=O)(=O)c2ccccc2F)CC1	n	n	n	n	79µM
CN(C)CCCN(C(=O)c1ccc(S(=O)(=O)N2CCCC2)cc1)c1nc2c(F)cc(F)cc2s1	n	n	n	n	u
COc1ccc2c(CC(=O)Nc3ccc(OC)c(S(=O)(=O)N4CCOCC4)c3)coc2c1	n	n	n	n	n
S=C(NC1CC1)NC1CCCc2ccccc21 (stereo not given)	56.2µM	n	u	n	n
COc1ccc(N2C(=O)CC(NCC#N)C2=O)cc1 (stereo not given)	n	n	n	n	28µM
CC(C)(CC(=O)O)CC(=O)Nc1ccccc1Oc1ccccc1	n	n	n	n	n
Cc1ccc(S(=O)(=O)N2CCOCC2)cc1C(=O)NCCN1C(=O)S/C(=C\c2ccccc2Cl)C1=O	n	n	n	n	n
CCOC(=O)CNC1CC(=O)N(c2ccc(Br)cc2)C1=O (stereo not given)	n	n	n	n	10µM
COc1ccccc1CN(C)CC(=O)Nc1cccc2ccccc12	n	n	n	n	50µM
COc1ccccc1-n1c(C)cc(/C=C2/C(=N)N3C(=NC2=O)SN=C3S(C)(=O)=O)c1C	x	n	n	n	50µM
Cc1ccc(OCCN2C(=O)NC3(CCc4ccccc4C3)C2=O)cc1 (stereo not given)	n	n	n	n	n
O=C1CCC(C(=O)OC(C(=O)Nc2ccc([N+](=O)[O-])cc2Br)c2ccccc2)=NN1 (stereo not given)	n	n	n	n	n[2.33 µM]
Cc1ccccc1CC(=O)Nc1sc(C(C)C)cc1C(=O)N1CCOCC1	n	n	n	n	n
COc1cc2c(cc1OC)C(C)N(CC(=O)Nc1ccc(S(=O)(=O)N3CCCC3)cc1)CC2 (stereo not given)	n	n	n	n	40µM
Cc1csc(NC(=O)CSc2nc3[nH]c(=O)cc(O)c3s2)n1	x	n	n	n	x
COc1cccc(NC(=O)C(C)(C)C)c1	n	n	n	n	3.2µM
C/C(=N\NC(=O)CNc1cccc(C(F)(F)F)c1)c1cccc(Br)c1	n	n	n	n	n
COC(=O)[C@@]1(Cc2ccc(OC)cc2)[C@H]2c3cc(C(=O)N4CCCC4)n(CCc4c[nH]c5ccc(O)cc45)c3C[C@H]2CN1C(=O)c1ccccc1	u	x	x	x	50µM
Cc1ccc(C)c(-n2cc[nH]c2=S)c1	n	n	40µM	n	2µM
Oc1[nH]c2ccccc2c1C=Nc1ccc2c(c1)OCCO2	35.5µM	n	u	n	n
SMILES	BAZ2B block	GLS inhibitor	JMJD2A Tudor	HP1b binding inh	G9a block
[O-]/[N+](=C\c1ccc(OC(F)F)cc1)c1ccccc1	n	n	n	n	50µM
Cc1ccc(/C=N/N2CCN(Cc3ccc(Cl)cc3)CC2)o1	u	n	u	n	50µM
O=C(c1ccc(-c2ccccc2)cc1)c1ccccc1C(=O)N1CCOCC1	n	n	n	n	n[2.33 µM]
COc1ccc([C@@H]2CC=C(C(=O)O)[C@H](c3ccc(C(C)(C)C)cc3)N2S(=O)(=O)c2ccc(C)cc2)cc1OC	x	n	n	n	x
CCOc1ccc(CC(=O)Nc2c(C(=O)c3ccc(F)cc3)oc3ccc(Cl)cc23)cc1OCC	n	n	n	n	u
O=C(CCC(=O)N1CCOc2ccc(Cl)cc21)NCCCN1CCN(c2ccccc2F)CC1	u	n	n	n	89.1µM
O=c1[nH]c(=O)n(-c2ccccc2)c2c1C(C(F)(F)F)(C(F)(F)F)N=C(C1CCCCC1)N2	n	n	89µM	n	n
